Out of some 96,000 compounds screened, about 20,000 (21%) were called active. Not all results are given here. A number with no mark means an inactive call.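 The calls were made as follows: active = CYP2C19 inhibition above a set limit at 5 µM in the primary screen (cut at about 50% in these data); inactive = the rest.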

The assay deals with Cytochrome P450 2C19 (Homo sapiens) (UniProt P33261). As to the kind of experiment: blockers of cytochrome P450 2C19 activity – biochemical, luminescence, ADME assay, primary screen (AID 778).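 Also: plate controls were negative control wells for no effect and 2.5 mM tranylcypromine positive control for full effect.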 The note with it: CYP2C19 Supersomes, luciferin-H EGE luminescence, 30 min; at 5 µM; active compounds read high.
Sequence of Cytochrome P450 2C19 (Homo sapiens) (P33261 whole entry, looked up): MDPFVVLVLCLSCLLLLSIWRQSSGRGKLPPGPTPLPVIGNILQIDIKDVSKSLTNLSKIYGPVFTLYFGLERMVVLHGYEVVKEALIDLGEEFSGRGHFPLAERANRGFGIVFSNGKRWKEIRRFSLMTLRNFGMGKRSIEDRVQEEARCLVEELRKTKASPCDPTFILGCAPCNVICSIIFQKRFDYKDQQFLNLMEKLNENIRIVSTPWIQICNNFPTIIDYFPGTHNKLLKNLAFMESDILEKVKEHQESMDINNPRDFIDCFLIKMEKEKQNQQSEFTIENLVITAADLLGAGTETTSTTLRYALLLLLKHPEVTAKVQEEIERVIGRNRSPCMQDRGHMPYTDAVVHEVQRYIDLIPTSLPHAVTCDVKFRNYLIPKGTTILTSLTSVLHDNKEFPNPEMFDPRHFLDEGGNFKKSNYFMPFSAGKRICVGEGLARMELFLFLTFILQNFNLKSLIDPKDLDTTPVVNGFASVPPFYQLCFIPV
With `COc1cccc(C(=O)Nc2ccc(N3CCCC3)cc2)c1`, the inhibition is 48.4%.
For `N#Cc1c(N)sc2c1CCN(C(=O)OCc1ccccc1)C2`, the inhibition is 92.8% (active).
Take `COc1ccc(C2CC(c3ccc(Cl)cc3Cl)Nc3nc(N)nn32)cc1OC` (stereo unspecified): the inhibition is -12.5%.
The result for `CCOc1ccc(Nc2nc(Cc3nnc(SCC(=O)c4ccc(C)cc4)o3)cs2)cc1` reads 46.9%.
Take `OC(COCCC12CC3CC(CC(C3)C1)C2)CN1CCCCC1` (stereo unspecified): the inhibition was 35.1%.
To `Cc1nc2ccc(S(=O)(=O)NC(C(=O)N3CCCCCC3)C(C)C)cc2s1` (stereo unspecified) belongs 21.2%; to `CCOc1c2ccc(C(=O)NCc3ccc(OC(F)(F)F)cc3)cc2nn1C`, 13.9%.
To `CCC(C)n1[nH]c(=O)c2c(C)cc(C)nc21` (stereo unspecified) belongs 10.9%.
To `Cc1cc(C(=O)OCC(=O)Nc2ccc(F)c(F)c2)c(C)o1` belongs 95% (active).
On to `CCOc1cc(S(=O)(=O)NC2CC(C)(C)NC(C)(C)C2)ccc1F`, for which the inhibition was -5.3%.
To `C#CC(C)(C)NC(=O)CSc1nc2c(c(=O)n(C)c(=O)n2C)n1CCCC` belongs -7.1%; to `C=CCn1c(CSc2nc3ccccc3s2)nnc1SCC(=O)NCc1ccco1`, 24.8%.
Turning to `CCN(CC)CCNC(=O)CCCCCn1c(=O)[nH]c2cc(C(=O)OC)ccc2c1=O`, the inhibition was 0%.
The result for `CCOc1ccc2[nH]c(=O)c(CN(Cc3nnnn3Cc3ccccc3)CC3CCCO3)cc2c1` (stereo unspecified) reads 8.7%; that for `Cc1cc(=O)[nH]c(SCc2cc(Cl)ccc2OC(F)F)n1`, 29%; that for `Cc1ccc(Cc2cnc(N)s2)o1`, 8.3%.
In the case of `Cc1[nH]n(-c2ccccc2)c(=O)c1CCOC(=O)c1ccc(C(F)(F)F)cc1`, the inhibition was 31.8%.
To `Cc1cc(N=CC2=C(O)CCCC2=O)no1` belongs 2.1%; to `Cc1cc(C)c2cc(CN(Cc3cccs3)Cc3nnnn3CC3CCCO3)c(=O)[nH]c2c1` (stereo unspecified), 84.5% (active).
The result for `CCOC(=O)C1=C(CSc2nccn2C)NC(=O)NC1c1ccc(OC)cc1` (stereo unspecified) reads 31.3%; that for `CCCn1c(=O)c2ccccc2n2c(SCC(=O)/C(C#N)=C(\C)N)nnc12`, 4.2%.
To `CCCS(=O)(=O)N1CCC(C(=O)NCCCN(C)Cc2ccccc2)CC1` belongs 6.8%; to `CCCCCCn1c(CN2CCCC(C)C2)nc2c1c(=O)n(C)c(=O)n2C` (stereo unspecified), 2.2%; to `COc1cc(OC)cc(C(=O)NC2CCN(C(=O)N3c4ccccc4Sc4ccccc43)CC2)c1`, 5.8%.
Consider `COc1ccc2[nH]c(=O)c(CN(Cc3nnnn3CCc3ccccc3)CC3CCCO3)cc2c1` (stereo unspecified), for which the inhibition is 77.7% (active).
To `CC(C)OCCCNC(=O)CNC(=O)c1cccs1` belongs 14%.
The result for `COc1ccc(OC)c(NC(=O)CSc2nc(N)c(-c3ccccc3)c(=O)[nH]2)c1` reads 11.1%; that for `C=CCn1c(Oc2ccc(C(=O)OC)cc2)nc2c1c(=O)n(C)c(=O)n2C`, 5.6%.
The result for `O=C(Nc1nc2ccc(S(=O)(=O)N3CCCC3)cc2s1)C1CCCO1` (stereo unspecified) reads -2.2%; that for `Cc1ccc(NC(=S)NC2CCCC2)cc1`, 54.5% (active).
On to `CCOC(=O)N1CCC(Nc2c(NCCCN3CCN(CC)CC3)c(=O)c2=O)CC1`, for which the inhibition is 4%.
As for `Cc1ccc(-c2noc(CSc3nnc(-c4cccs4)n3C)n2)cc1`, the inhibition was 23%.
To `Cc1cccc(NC(=O)c2ccc(OCC(=O)NCc3ccccc3)cc2)c1C` belongs -8%.
With `O=C(CN1CCOCC1)Nc1c(-c2ccccc2)c2cc(Br)ccc2[nH]c1=O`, the inhibition is 4.9%.
The result for `CCCSc1nc2c(c(=O)n(C)c(=O)n2C)n1Cc1ccc(C)cc1` reads 17.6%; that for `CCOc1ccc(CN(Cc2ccco2)C(c2cccs2)c2nnnn2C(C)(C)C)cc1` (stereo unspecified), 47.8%; that for `COc1ccc(O)c(C=Nc2cc(C)on2)c1`, 1.5%.
To `COc1ccc(NC(=O)Nc2ccc3nc(C)c(C)nc3c2)cc1` belongs 3.2%; to `O=C(NCCC1=CCCCC1)C1CCN(Cc2cnn(-c3ccccc3)c2-n2cccc2)CC1`, 25.4%; to `CCCOc1cccc(C(=O)Nc2nnn(CCC)n2)c1`, 57.8% (active).
As to `O=C(O)c1ccc(NC(=O)C2CCCCC2)cc1`, the inhibition was -21.5%.
The result for `Cc1ccc(C(=O)NCCNS(=O)(=O)c2ccccc2)cc1` reads 81.4% (active).
To `CC(C)c1nc(N2CCOCC2)c(C#N)c2c1COC(C)(C)C2` belongs 55.5% (active); to `CCn1nc(C(=O)OCC(=O)N2c3ccccc3CC2C)c2ccccc2c1=O` (stereo unspecified), 66.9% (active).
For `CCCOc1ccccc1C(=O)NCCCC(=O)O`, the inhibition is 9.9%.
The result for `CCCOC(=O)Nc1ccccc1C(N)=O` reads 5.8%; that for `O=C(NNS(=O)(=O)c1ccc(Cl)cc1)C1CCN(Cc2ccccc2)CC1`, 6%; that for `COc1ccc(C(CC(=O)O)NC(=O)Cc2ccccc2)cc1` (stereo unspecified), -9.7%.
To `COc1cccc(N2C(=O)C3CCCN3C2c2ccc(F)cc2)c1` (stereo unspecified) belongs -0.1%; to `Cc1cc(C)c2[nH]c(=O)c(C(c3nnnn3Cc3ccc4c(c3)OCO4)N3CCCC3)cc2c1` (stereo unspecified), 68.4% (active).
The result for `CCOc1ccc(C(C)C)cc1S(=O)(=O)n1nc(C)cc1C` reads 73.6% (active); that for `CCC(=O)N(Cc1ccccc1)c1ccccn1`, -5.8%.
Regarding `Cc1c(C(=O)NCC2CCCO2)sc2nc(-c3ccccc3)cn12` (stereo unspecified), the inhibition is 27.4%.
For `O=c1nc2s/c(=C\c3ccco3)c(=O)n2nc1Cc1ccccc1`, the inhibition is -5.5%.
The result for `CC(C)OCCCNc1ncnc2c1[nH]c1ccc(F)cc12` reads 31.8%.
To `O=C(c1cccs1)N(C(=O)c1cccs1)c1ccccn1` belongs 23%; to `O=c1cc(CN2CCN(c3cccc(Cl)c3)CC2)c2cc3c(cc2o1)CCCC3`, 12.6%.
The result for `CCC(=O)Oc1cccc(C(=O)Nc2ccc(-c3nnc(-c4ccco4)o3)cc2)c1` reads 48.6%.
Consider `CC1CN(c2cc(=O)n(Cc3ccc(F)cc3)c(=O)[nH]2)CC(C)O1` (stereo unspecified), for which the inhibition was -11%.
Regarding `CCNC(=O)CN(c1ccc(C)cc1)S(=O)(=O)c1ccc(SC)cc1`, the inhibition is 75.6% (active).
The result for `O=C(NCc1ccco1)c1nc(-c2ccccc2)n(-c2ccccc2)n1` reads 25.6%.

The record behind these values is PubChem BioAssay AID778 (Sanford-Burnham Center for Chemical Genomics, 2007).
